Mac1 fbg enh: enhancers of CD11b/CD18 adhesion to fibrinogen, primary screen, K562 cells, luminescence; ATPlite luminescence; activation, % at 10 µM; 0.07% of 93,000 active;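 active means 10 µM primary screen giving 50% or more activity, confirmed by 40% or more on retest at that dose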
Target sequence (P05107 whole entry, looked up, other chains not shown): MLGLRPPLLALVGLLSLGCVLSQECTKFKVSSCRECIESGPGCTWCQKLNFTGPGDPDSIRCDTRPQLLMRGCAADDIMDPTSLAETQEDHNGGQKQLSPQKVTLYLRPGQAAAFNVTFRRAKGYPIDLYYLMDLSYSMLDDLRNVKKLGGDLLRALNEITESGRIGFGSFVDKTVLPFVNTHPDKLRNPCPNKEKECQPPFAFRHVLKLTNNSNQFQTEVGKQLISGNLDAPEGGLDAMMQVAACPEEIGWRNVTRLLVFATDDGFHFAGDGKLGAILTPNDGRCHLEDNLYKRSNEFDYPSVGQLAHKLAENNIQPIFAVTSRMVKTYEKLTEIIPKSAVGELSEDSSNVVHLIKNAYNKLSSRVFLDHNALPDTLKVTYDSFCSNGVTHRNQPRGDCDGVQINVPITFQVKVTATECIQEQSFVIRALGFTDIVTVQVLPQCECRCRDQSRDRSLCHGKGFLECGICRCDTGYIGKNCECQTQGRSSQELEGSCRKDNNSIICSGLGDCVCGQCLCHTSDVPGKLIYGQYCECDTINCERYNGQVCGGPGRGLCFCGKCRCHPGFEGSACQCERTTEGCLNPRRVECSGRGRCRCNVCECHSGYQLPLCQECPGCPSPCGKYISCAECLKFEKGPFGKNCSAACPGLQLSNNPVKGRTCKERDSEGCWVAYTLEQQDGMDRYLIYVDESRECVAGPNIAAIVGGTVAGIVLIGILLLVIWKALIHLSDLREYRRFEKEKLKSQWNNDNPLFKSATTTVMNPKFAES
ERa SRC1 inh: ERα–SRC-1 coactivator interaction inhibitors, primary screen, biochemical, TR-FRET, ERα LBD, estradiol-bound; TR-FRET ER-alpha LBD / SRC-1 peptide; 1.7% of 86,000 active; inhibition, % at 25.6 µM; AID 629, 2007; Estrogen receptor (Homo sapiens), P03372; in the data active means inhibition above about 50%
Mac1 fbg inh: inhibitors of CD11b/CD18 adhesion to fibrinogen, primary screen, K562 cells, luminescence; Integrin beta-2 (Homo sapiens) + Integrin alpha-M (Homo sapiens), P05107+P11215; ATPlite luminescence; Mn2+ added to activate the integrin; inhibition, % at 10 µM; 0.54% of 93,000 active;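 active means primary inhibition of 50% or more at 10 µM, then 40% or more on retest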
ERa SRC1 pot: enhancers of ERα–SRC-1 coactivator binding, primary screen, biochemical, TR-FRET, ERα LBD, low estradiol; Estrogen receptor (Homo sapiens), P03372; coactivator binding (% of control), % at 25.6 µM; 1.3% of 86,000 active; TR-FRET ERalpha-LBD/SRC-Cy5 coactivator binding, 2 h; 100 = basal binding, no effect; AID 639, 2007; in the data active means activity above about 200%;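 further: binding measured in presence of low estradiol as agonist stimulus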
ERb coact inh: inhibitors of ERβ-SRC1 coactivator interaction, primary screen, biochemical, TR-FRET, ERβ LBD, SRC-1 peptide | TR-FRET ER-beta LBD / SRC1-Cy5 peptide binding; receptor agonist-loaded with 1 µM estradiol | inhibition, % at 25.6 µM | 1.3% of 86,000 active | AID 633, 2007;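 active means compounds whose percent inhibition of the receptor-coactivator binding signal exceeds about 50% in the single-dose screen, limit read from the data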
Hits are given with their value; n = inactive; x = no result shown; [ ] = remark or other dose. Compounds with a hit are over-represented: about 3.1% of the library has one in this group of screens.

SMILES	Mac1 fbg enh	ERa SRC1 inh	Mac1 fbg inh	ERa SRC1 pot	ERb coact inh
CC1CCN(c2cc(N)c(Cl)cc2[N+](=O)[O-])CC1	n	x	n	x	x
CC(OC(=O)c1nc(-c2ccccc2)n(-c2ccccc2)n1)C(=O)Nc1cc(Cl)cc(Cl)c1 (centres undefined)	n	x	n	x	x
Nc1c(C(=O)c2ccc(Cl)cc2)sc2nc3c(cc12)CCC3	n	x	n	x	x
COCCn1c(SCC(=O)NCc2ccco2)nnc1C(C)C	x	n	x	n	n
Cc1ccc(S(=O)(=O)N2CCC(C(=O)N[C@H](C(=O)NC3CCS(=O)(=O)C3)C(C)C)CC2)cc1 (some centres undefined)	n	x	n	x	x
CCc1cc(=O)oc2cc(OCC(=O)N3CCc4ccccc43)ccc12	n	n	n	200[fluorescence artefact?]	n
CCn1c(SC(=O)NC2CCCCC2)nnc1-c1cccs1	n	x	n	x	x
O=C(C1COc2ccccc2O1)N1CCc2ccccc21 (centres undefined)	n	n	n	345[fluorescence artefact?]	n
CCOc1cc(N2CCOCC2)c(OCC)cc1NC(=O)c1cc(-c2ccco2)nc2ccccc12	n	75	n	n	n
Cn1c2ccccc2c2nnc(SCc3ccc4nonc4c3)nc21	n	55[fluorescence artefact?]	n	n	n
CCc1ccc2nc(SCC(=O)N3CCCCC3)c(C#N)cc2c1	x	n	x	n	n
CCOC(=O)c1cnn(CC2CCCCC2)c1N	n	n	n	n	n
COc1ccc(CN(C(=O)c2cnccn2)C(C(=O)Nc2ccc(F)cc2)c2ccccc2)cc1 (centres undefined)	x	n	x	n	n
c1ccc(C2CC(c3ccccc3)n3c(nc4ccccc43)N2)cc1 (centres undefined)	n	x	n	x	x
Cc1ccc(S(=O)(=O)N2CCC(C(=O)N[C@H](C(=O)NCc3ccco3)C(C)C)CC2)cc1	n	57[fluorescence artefact?]	n	n	50[fluorescence artefact?]
CCn1c2ccccc2c2nnc(SCc3ccccc3)nc21	n	56[fluorescence artefact?]	n	n	n
O=C(NCCN1CCCCCC1)C1CCC(CNS(=O)(=O)c2cccc3cccnc23)CC1 (centres undefined)	n	60[fluorescence artefact?]	n	n	n
COc1ccc(-c2noc(CCC(=O)N3CCN(c4cccc(C(F)(F)F)c4)CC3)n2)cc1	n	n	n	n	51
CCn1c(=O)cc(OCC(=O)N2CCc3ccccc32)c2ccccc21	n	n	n	212[fluorescence artefact?]	n
CCN(CC)c1ccc(C2NCC(c3ccc([N+](=O)[O-])cc3)O2)cc1 (centres undefined)	x	n	x	n	n
CN1CCc2nc3sc(C(=O)C45CC6CC(CC(C6)C4)C5)c(N)c3cc2C1	118	x	n	x	x
COc1cc(C)c(S(=O)(=O)NCc2ccc3c(c2)OCO3)cc1C	n	66.4	n	n	n
CN1c2cccc3cccc(c23)N(C)C1c1cccs1	n	x	n	x	x
CCn1cc(SCC(=O)NCc2ccc3c(c2)OCO3)c2ccccc21	n	n	n	n	53
NC(=O)c1ccsc1NC(=O)COC(=O)Cc1cccc2ccccc12	n	n	84	n	n
SMILES	Mac1 fbg enh	ERa SRC1 inh	Mac1 fbg inh	ERa SRC1 pot	ERb coact inh
COc1cccc(CNc2cc(CSc3ccc(Cl)cc3)nc(C)n2)c1	n	n	n	n	n
C/C(=N\NS(=O)(=O)c1ccc(Cl)c([N+](=O)[O-])c1)c1cc2ccccc2o1	n	x	97	x	x
CCOc1ncccc1C(=O)OCC(=O)Nc1cc(C)ccc1C	x	n	x	n	n
C=CCSc1nc(N)c(C#N)c(-c2ccccc2)c1C#N	n	n	n	238[fluorescence artefact?]	n
CC(C)CCNC(=O)c1cc(-c2ccco2)nc2ccccc12	n	n	n	n	n
COc1ccc(-c2ccc(C#N)c(SCC(=O)OCc3ccccc3)n2)cc1OC	n	n	n	206[fluorescence artefact?]	n
O=C1C2CC=CCC2C(=O)N1c1n[nH]c(-c2ccccc2)n1 (centres undefined)	n	n	n	n	n
Cc1cc(S(=O)(=O)Nc2ccc(N(C)C)cc2)c(C)s1	n	n	n	n	n
CC(=O)Cc1ccccc1OCC(=O)O	n	n	n	n	n
CCN1C(=O)/C(=c2\o/c(=C3\C=Cc4ccccc4N3CC)c(=O)n2CC)SC1=S	n	77[fluorescence artefact?]	n	n	n
